Screening data (PubChem)
Sampled rows, rich in hits. Any-hit rate of the full collection: about 11%.
Pf growth 96h = P. falciparum growth inhibition at 96 hour, primary screen for plastid delayed-death inhibitors; AID 504834; Potency, µM (doses to about 28.7 µM), for inactives: at the top dose activity change, negative = inhibition, most hits filed as inhibitors; P. falciparum luciferase reporter growth, 96 h; 320,000 tested, 6.9% active; note: % is set by controls: 0 for no effect and ±100 for the full control effect
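Luminescence readout: decreased luciferase signal marks inhibited growth of reporter-expressing P. falciparum in infected red cells (2% hematocrit, 0.05% parasitemia final), exposed to compound two generations (96 h, 37 C, 5% CO2).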
Vaccinia Venus = vaccinia inhibition (Venus reporter); Potency, µM (doses to about 36.5 µM), inactives show at the highest dose activity change, negative = inhibition, most hits filed as inhibitors; 330,000 tested, 0.46% active; Vaccinia virus Venus reporter expression, fluorescence; calls by dose curve; tested in A549 cells; note: % is set by controls: 0 for no effect and ±100 for the full control effect; nearly all actives have a fitted effect of over 30% in size
Vaccinia mCherry = vaccinia inhibition (mCherry reporter); AID 720579; 310,000 tested, 0.63% active; Potency, µM (titrated, usually from 36.5 µM), inactives show top-dose activity change, negative = inhibition, most hits filed as inhibitors; Vaccinia virus mCherry reporter infection, fluorescence; calls by dose curve; tested in A549 cells; note: % is set by controls: 0 for no effect and ±100 for the full control effect; nearly all actives have a fitted effect of over 35% in size
Pf growth 48h = P. falciparum growth inhibition at 48 hours (one generation); 310,000 tested, 5.9% active; Potency, µM (series often up to 28.7 µM), inactives show at the top dose activity change, negative = inhibition, most hits filed as inhibitors; AID 504832; P. falciparum luciferase growth in erythrocytes, 48 h; note: % is set by controls: 0 for no effect and ±100 for the full control effect
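First compound was added to culture medium, then infected red cells at 0.1% parasitemia and 2% hematocrit (final). After incubation at 37 C under 5% CO2, luciferase detection reagent was dispensed and light output recorded.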
HCV inh = inhibitors of hepatitis C virus infection; Huh7.5.1 HCVcc-Cre infection, luciferase reporter, 44 h; Potency, µM (doses to about 41.8 µM), without a hit: top-dose activity change, negative = inhibition, hits mostly inhibitors; 340,000 tested, 3.4% active; note: % is set by controls: 0 for no effect and ±100 for the full control effect
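Cells (1,000/well) were plated 4 h before compound, then infected with HCVcc-Cre virus (~0.5 moi). After 44 h further culture, infection was read as luciferase luminescence following a 15 min substrate incubation at room temperature.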
NS1 function inh = blocks influenza NS1 protein function | Potency, µM (highest dose often 46.1 µM), without a hit: at the top dose activity, positive = more growth | 270,000 tested, 0.4% active | AID 2326; calls by dose curve; note: actives are rising curves; nearly all actives have a fitted effect of over 50% in size
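Read-out: OD600 growth recovery of NS1-expressing budding yeast. Cells grown overnight at 30C in -URA glucose medium, washed, resuspended and diluted 1:100 in 2% galactose assay medium, pH 6.0. Same strain lacking NS1 served as positive control.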
* = called active by the depositor; [ ] = dose if it differs, or a comment. Unless noted, calls come from the whole dose curve; as a rule, active = well fitted inhibition curve with a large enough effect; inconclusive = small, poorly fitted or top-dose-only effect, or another doubt; inactive = no such curve, though single readings can be large or run the other way. Potency is the fitted concentration of half-maximal effect.

Screening COc1cccc(NC(=O)CN(C)C(=O)c2cccc(S(=O)(=O)N3CCN(c4ccc(F)cc4)CC3)c2)c1 returned Pf growth 96h inconclusive, Vaccinia Venus inconclusive, Vaccinia mCherry -20%, Pf growth 48h -20% and HCV inh inconclusive.
Screening COC(=O)c1ccc(C(=O)NC(=S)Nc2nc3c(s2)CC(C)CC3)cc1 (stereo unspecified) returned Pf growth 96h -9%, Vaccinia Venus -3%, Vaccinia mCherry -11%, Pf growth 48h 9%, HCV inh -2% and NS1 function inh -1%.
CC(=O)N(C(C)=O)c1ncc2c([nH]c3ccccc32)c1C#N was read as Pf growth 96h inconclusive, Vaccinia Venus inconclusive, Vaccinia mCherry 11µM*, Pf growth 48h 1%, HCV inh -8% and NS1 function inh -12%.
`O=C(O)c1cc(N2N=C(C(F)(F)F)/C(=C/C=C/c3ccco3)C2=O)ccc1Cl` gave Pf growth 96h inconclusive, Vaccinia Venus 18%, Vaccinia mCherry 2%, Pf growth 48h 42%, HCV inh -14% and NS1 function inh inconclusive.
Screening COc1ccccc1N(C)S(=O)(=O)c1ccc(C(=O)N(C)Cc2ccc(Cl)s2)cc1 returned Pf growth 96h inconclusive, Vaccinia Venus -25%, Vaccinia mCherry inconclusive, Pf growth 48h 12µM* and HCV inh inconclusive.
CCN(CC)CCOC(=O)c1ccc(N=CC2=C(O)CC(C)(C)CC2=O)cc1 was read as Vaccinia Venus -8%, Vaccinia mCherry -25% and HCV inh 21%.
For O=C(Nc1ccc2nn(-c3ccccc3)nc2c1)c1ccc2c(c1)OCCO2 the results were Pf growth 96h -20%, Vaccinia Venus -29%, Pf growth 48h -29%, HCV inh 7.1µM* and NS1 function inh 4%.
CN(c1ccc(Cl)cc1)c1cc(=O)n(C)c2ccccc12 was read as Pf growth 96h -11%, Vaccinia Venus -27%, Vaccinia mCherry -24%, Pf growth 48h 5.9µM*, HCV inh 10µM* and NS1 function inh -83%.
Screening COc1cc(C2NC(=S)NC(c3ccccc3)=C2C(C)=O)ccc1O (stereo unspecified) returned Pf growth 96h 24%, Pf growth 48h 34%, HCV inh -2% and NS1 function inh 6%.
COc1ccc(Cl)cc1N(CC(=O)NCC(C)C)S(=O)(=O)c1ccc(C)c([N+](=O)[O-])c1 was read as Pf growth 96h 9.3µM*, Vaccinia Venus -3%, Vaccinia mCherry -11%, Pf growth 48h -12%, HCV inh 1% and NS1 function inh 11%.
For C=CCCC(=O)N1CCC(n2nccc2NC(=O)c2ccc(OC)cc2)CC1 the results were Pf growth 96h 12µM*, Vaccinia Venus -21%, Vaccinia mCherry inactive, Pf growth 48h -7%, HCV inh 2% and NS1 function inh 2%.
O=C(N/N=C/c1ccc(OC(F)F)cc1)c1ccc(CSc2nc3ccccc3[nH]2)cc1 was read as Pf growth 96h 13µM*, Vaccinia Venus 5%, Vaccinia mCherry -10%, Pf growth 48h -28%, HCV inh -28% and NS1 function inh 15%.
CC(NC(=S)Nc1ccc(Cl)cc1)C(c1ccccc1)N1CCOCC1 (stereo unspecified) was read as Pf growth 96h 10µM*, Pf growth 48h inconclusive, HCV inh 13% and NS1 function inh -33%.
For Cn1c(=O)c2c(O)cc(=O)n(-c3ccccc3)c2n(C)c1=O the results were Pf growth 96h -5%, Vaccinia Venus -4%, Vaccinia mCherry -8%, Pf growth 48h 22%, HCV inh 10% and NS1 function inh 19%.
COc1ccccc1N1CCN(C(=O)c2cc(-c3ccccc3)nc3c2cnn3C(C)C)CC1 was read as Vaccinia Venus -16% and Vaccinia mCherry -10%.
COC(=O)CN1CCN(C(c2ccccc2)c2ccccc2)CC1 was read as Pf growth 96h 5%, Pf growth 48h -5%, HCV inh -13% and NS1 function inh -1%.
`C[C@H](NC(=O)c1ccco1)C(=O)NNC(=O)c1ccc(F)cc1` gave Vaccinia Venus 5%, Vaccinia mCherry inactive and HCV inh 15%.
